Data on 39 compounds can be found in PubChem BioAssay (NCI).

Compounds without any hit were thinned out: in the full panel of roughly 83,000, 20% have a hit.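 Treatment: one concentration, 48 hours, 96-well format. Scoring: percent growth, with anything below 10 considered active.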 Values without a mark were called inactive. Active and inactive are the calls of the source.

The first test concerns MDA-MB-435 melanoma. Put plainly: NCI-60 one-dose screen, 48 h (100 = growth as untreated, 0 = no growth, -100 = all killed). To be noted: 10 µM unless noted.
For `Nc1nc(N)c2c(n1)NC1(C=C(O)c3ccccc31)C1=C(N2)c2ccccc2C1=O` (stereo not drawn), the growth was 125%.

With `COc1ccc(CCN2C(=O)/C(=C/c3ccc(C4Oc5ccccc5C5CC(c6cccc(OC)c6)=NN54)cc3)SC2=S)cc1` (stereo not drawn), the growth is 104%.

Regarding `O=C(Nc1ccc(N2CCNCC2)cc1)c1[nH]ncc1Nc1cc(Oc2ccccc2)ncn1`, the growth was 35.8%.

As for `O=C(CCc1nnc2sc(Cc3ccccc3Cl)nn12)c1nc2ncccc2[nH]1`, the growth is 102%.

Regarding `O=NN(Cc1cccnc1)C(=O)NC1CCCCC1`, the growth is 108%.

For `CN(C)/C=C1\SC(=Nc2ccc(Cl)cc2)NC1=O`, the growth is 104%.

Consider `CCOC(=O)c1cc2c(n1Cc1ccccc1)-c1oncc1CCC2`, for which the growth is -7.87% (active).

Regarding `O=C(c1ccccc1)N(C(=S)NCCc1ccc(Cl)cc1)c1ccccc1`, the growth was 84%.

`COc1cccc(/C=C/C(=O)c2c(C)nc3ccccc3c2/C=C/c2ccccc2)c1OC`: the growth was 15.1%.

Consider `CCOC(=O)c1cc2c(n1Cc1cccc(OC)c1)-c1oncc1CCC2`, for which the growth is -13.4% (active).

Turning to `COc1ccc(OC)c(NC(=O)/C(C#N)=C/c2ccco2)c1`, the growth is 98.8%.

On to `CCc1ccc(CNCC(O)c2ccccc2)cc1` (stereo not drawn), for which the growth was 69.9%.

Turning to `CC/C=C\C[C@H](O)C/C=C1/C(=O)C=C[C@@H]1C/C=C\CCCC(=O)OCCS(=O)(=O)c1ccccc1`, the growth was 28.3%.

As for `O=C1c2cc(Br)ccc2Oc2cc([N+](=O)[O-])ccc2N1c1ccc(I)cc1F`, the growth is 102%.

As for `COc1ccc(/C=C/C(=O)c2c(C)nc3ccccc3c2/C=C/c2ccccc2)cc1O`, the growth was 1.85% (active).

`COc1ccc(-c2nc(N3CCN(C(=O)C4CCCCC4)CC3)c3c4c(sc3n2)CCCC4)cc1`: the growth is -54.1% (active).

For `O=c1oc2ccc(F)cc2c(=O)n1-c1ccc(Cl)cc1F`, the growth was 1.54% (active).

For the compound `COc1cc(C(=O)Nc2ccc(-c3nc4ccccc4[nH]3)cc2)cc(OC)c1OC`, the growth is -25.2% (active).

In the case of `O=c1oc2ccc(Cl)cc2c(=O)n1-c1ccc(I)cc1F`, the growth was -6.3% (active).

As for `CCC1=C[C@@H]2CN(C1)Cc1c([nH]c3ccccc13)[C@@](C(=O)OC)(c1cc3c(cc1OC)N(C)[C@H]1[C@@](O)(C(=O)OC)[C@H](OC(C)=O)[C@]4(CC)[C@@H]5C[C@@H]5CN5CC[C@]31[C@@H]54)C2`, the growth was -57.7% (active).

With `O=c1oc2ccc(F)cc2c(=O)n1-c1ccc(I)cc1F`, the growth was -1.4% (active).

As to `COc1ccc(C2C3=C(COC3=O)N(CCO)c3cc4c(cc32)CCC4)cc1OC` (stereo not drawn), the growth is -45.6% (active).

Consider `O=c1oc2ccc(I)cc2c(=O)n1-c1ccc(Cl)cc1F`, for which the growth is 1.42% (active).

In the case of `O=C1OC(c2ccccc2)(c2ccccc2)c2ccsc21`, the growth was 108%.

As to `O=c1oc2ccc(-c3ccc(F)cc3F)cc2c(=O)n1-c1cccc(C(F)(F)F)c1`, the growth is 5.25% (active).

Turning to `Cn1nc(C(C)(C)C)cc1NC(=O)Cc1ccc(/C=C2\C(=O)Nc3ccccc32)cc1`, the growth was 56%.

Consider `Cc1ccc(Nc2nc(N)c3ccccc3n2)cc1Cl`, for which the growth was 92.1%.

As for `O=C(c1ccccc1)N(CCc1ccc(Cl)cc1)C(=S)N(C(=O)c1ccccc1)c1ccccc1`, the growth is 96.8%.

With `O=C(COc1cc(O)c2c(=O)cc(-c3ccccc3)oc2c1)Nc1ccccc1`, the growth was 95.3%.

With `O=C1c2cc(I)ccc2Oc2cc([N+](=O)[O-])ccc2N1c1ccc(Cl)cc1F`, the growth was 60.4%.

Turning to `Nc1ccc(-c2nn3c(CCC(=O)c4nc5ncccc5[nH]4)nnc3s2)c(O)c1`, the growth is 97.2%.

Consider `COc1c(B(O)O)cccc1-c1nc2ccc3[nH]ncc3c2c2c1C1CCC2C1` (stereo not drawn), for which the growth is 65.8%.

As for `Oc1c(CN2CCN(c3ccccc3F)CC2)cc(Br)c2cccnc12`, the growth is -48.3% (active).

In the case of `O=C(Nc1ccc(F)cc1F)c1cc(Br)ccc1O`, the growth is 0.167% (active).

As for `O=C(Nc1ccc(N2CCNCC2)cn1)c1[nH]ncc1Nc1ncnc2sccc12`, the growth is -86.1% (active).

With `O=C1c2ccc3c4c(ccc(c24)C(=O)N1CCCCO)C(=O)N(CCCCO)C3=O`, the growth was 3.2% (active).

For `CC[C@]1(O)C[C@@H]2CN(CCc3c([nH]c4ccccc34)[C@@](C(=O)OC)(c3cc4c(cc3OC)N(C)[C@H]3[C@@](O)(C(=O)OC)[C@H](OC(=O)CCCBr)[C@]5(CC)C=CCN6CC[C@]43[C@@H]65)C2)C1`, the growth was -36% (active).

Consider `Nc1ncnc(N)c1NC(=O)c1ccc(OCc2ccccc2)cc1`, for which the growth was 109%.

`O=c1oc2ccc(Cl)cc2c(=O)n1-c1ccc(F)cc1F`: the growth was 3.09% (active).

The subject of the next test is SW-620 colon. The description is as above. To be noted: 10 µM unless noted.
As for `Nc1nc(N)c2c(n1)NC1(C=C(O)c3ccccc31)C1=C(N2)c2ccccc2C1=O` (stereo not drawn), the growth was 99.4%.

As to `COc1ccc(CCN2C(=O)/C(=C/c3ccc(C4Oc5ccccc5C5CC(c6cccc(OC)c6)=NN54)cc3)SC2=S)cc1` (stereo not drawn), the growth is 98.4%.

Consider `O=C(Nc1ccc(N2CCNCC2)cc1)c1[nH]ncc1Nc1cc(Oc2ccccc2)ncn1`, for which the growth was -65.5% (active).

Turning to `O=C(CCc1nnc2sc(Cc3ccccc3Cl)nn12)c1nc2ncccc2[nH]1`, the growth was 88.4%.

Turning to `O=NN(Cc1cccnc1)C(=O)NC1CCCCC1`, the growth was 107%.

Take `CN(C)/C=C1\SC(=Nc2ccc(Cl)cc2)NC1=O`: the growth was 99.9%.

For the compound `CCOC(=O)c1cc2c(n1Cc1ccccc1)-c1oncc1CCC2`, the growth was 43%.

Take `O=C(c1ccccc1)N(C(=S)NCCc1ccc(Cl)cc1)c1ccccc1`: the growth was 76.9%.

On to `COc1cccc(/C=C/C(=O)c2c(C)nc3ccccc3c2/C=C/c2ccccc2)c1OC`, for which the growth was 13.2%.

As for `CCOC(=O)c1cc2c(n1Cc1cccc(OC)c1)-c1oncc1CCC2`, the growth was 23.6%.

Regarding `COc1ccc(OC)c(NC(=O)/C(C#N)=C/c2ccco2)c1`, the growth is 106%.

With `CCc1ccc(CNCC(O)c2ccccc2)cc1` (stereo not drawn), the growth was 89.6%.

With `CC/C=C\C[C@H](O)C/C=C1/C(=O)C=C[C@@H]1C/C=C\CCCC(=O)OCCS(=O)(=O)c1ccccc1`, the growth is 33.2%.

Turning to `O=C1c2cc(Br)ccc2Oc2cc([N+](=O)[O-])ccc2N1c1ccc(I)cc1F`, the growth was 94.2%.

As to `COc1ccc(/C=C/C(=O)c2c(C)nc3ccccc3c2/C=C/c2ccccc2)cc1O`, the growth was 19.4%.

For the compound `COc1ccc(-c2nc(N3CCN(C(=O)C4CCCCC4)CC3)c3c4c(sc3n2)CCCC4)cc1`, the growth is -1.68% (active).

As to `O=c1oc2ccc(F)cc2c(=O)n1-c1ccc(Cl)cc1F`, the growth is 11.3%.

Consider `COc1cc(C(=O)Nc2ccc(-c3nc4ccccc4[nH]3)cc2)cc(OC)c1OC`, for which the growth was 14.7%.

Turning to `O=c1oc2ccc(Cl)cc2c(=O)n1-c1ccc(I)cc1F`, the growth was 7.19% (active).

In the case of `CCC1=C[C@@H]2CN(C1)Cc1c([nH]c3ccccc13)[C@@](C(=O)OC)(c1cc3c(cc1OC)N(C)[C@H]1[C@@](O)(C(=O)OC)[C@H](OC(C)=O)[C@]4(CC)[C@@H]5C[C@@H]5CN5CC[C@]31[C@@H]54)C2`, the growth was 26.1%.

Turning to `O=c1oc2ccc(F)cc2c(=O)n1-c1ccc(I)cc1F`, the growth was 11%.

As to `COc1ccc(C2C3=C(COC3=O)N(CCO)c3cc4c(cc32)CCC4)cc1OC` (stereo not drawn), the growth is 14.7%.

For the compound `O=c1oc2ccc(I)cc2c(=O)n1-c1ccc(Cl)cc1F`, the growth is 11.7%.

Consider `O=C1OC(c2ccccc2)(c2ccccc2)c2ccsc21`, for which the growth is 97.4%.

Take `O=c1oc2ccc(-c3ccc(F)cc3F)cc2c(=O)n1-c1cccc(C(F)(F)F)c1`: the growth was 12.6%.

For the compound `Cn1nc(C(C)(C)C)cc1NC(=O)Cc1ccc(/C=C2\C(=O)Nc3ccccc32)cc1`, the growth is 76.8%.

As to `Cc1ccc(Nc2nc(N)c3ccccc3n2)cc1Cl`, the growth is 67.7%.

For `O=C(c1ccccc1)N(CCc1ccc(Cl)cc1)C(=S)N(C(=O)c1ccccc1)c1ccccc1`, the growth is 80.3%.

Consider `O=C(COc1cc(O)c2c(=O)cc(-c3ccccc3)oc2c1)Nc1ccccc1`, for which the growth is 87.5%.

`O=C1c2cc(I)ccc2Oc2cc([N+](=O)[O-])ccc2N1c1ccc(Cl)cc1F`: the growth is 82.5%.

As to `Nc1ccc(-c2nn3c(CCC(=O)c4nc5ncccc5[nH]4)nnc3s2)c(O)c1`, the growth was 90.1%.

Take `COc1c(B(O)O)cccc1-c1nc2ccc3[nH]ncc3c2c2c1C1CCC2C1` (stereo not drawn): the growth is 34.3%.

For the compound `Oc1c(CN2CCN(c3ccccc3F)CC2)cc(Br)c2cccnc12`, the growth is -13.5% (active).

`O=C(Nc1ccc(F)cc1F)c1cc(Br)ccc1O`: the growth is 13.1%.

In the case of `O=C(Nc1ccc(N2CCNCC2)cn1)c1[nH]ncc1Nc1ncnc2sccc12`, the growth is -89.2% (active).

For the compound `O=C1c2ccc3c4c(ccc(c24)C(=O)N1CCCCO)C(=O)N(CCCCO)C3=O`, the growth was 10.6%.

For `CC[C@]1(O)C[C@@H]2CN(CCc3c([nH]c4ccccc34)[C@@](C(=O)OC)(c3cc4c(cc3OC)N(C)[C@H]3[C@@](O)(C(=O)OC)[C@H](OC(=O)CCCBr)[C@]5(CC)C=CCN6CC[C@]43[C@@H]65)C2)C1`, the growth is 22.4%.

As to `Nc1ncnc(N)c1NC(=O)c1ccc(OCc2ccccc2)cc1`, the growth was 98.1%.

For the compound `O=c1oc2ccc(Cl)cc2c(=O)n1-c1ccc(F)cc1F`, the growth is 15.6%.
